Here are results for 40 sequences from the OligoGym collection.
Also: reference of the scale not given here.

The target of the first assay is GLA. As to the kind of experiment: pooled miR-30 sensor sort-seq; sequence = guide strand. The following applies: shRNA.
Regarding TTTTATTTCCAACATCTGCATA, the sensor-assay potency score (higher = more potent) is -1.26.
With AACATCAACAATTCTCTCCTGG, the sensor-assay potency score (higher = more potent) was found to be 0.959.
Same read-out and setting: the value for AACTGTCACAGTAACAACCATC was -1.1; that for TTAACCTTGAAGTCCATTCATA was -0.885.
On the same count and under the same terms, the value for ATACTCTTTATACTTTTCCAGG was -1.52.
On the same count and under the same terms, the result for TTTATTTCCAACATCTGCATAA reads -0.987.

Another assay concerns the target GLCE. The description is as above. The following applies: shRNA.
For TTTAACATCAAAGTGAACTCAA, the sensor-assay potency score (higher = more potent) was found to be 0.589.
Same read-out and setting: the result for TAACATATGGTATATAACCCAC reads -0.994.
Still for that read-out and setting: the value for TTTGTTAACAGATAGGCCCTGA was 0.615; that for TAAAAGGTCAAACTTGACCTTC was -0.602.
Still for that read-out and setting: the result for TTACTAGCCAATCACTAGCAGC reads -1.01; that for TCAAACTTGACCTTCATCCAGA, -0.0575.
On to TAAAAAGTTGAACACAGTCTGC, for which the sensor-assay potency score (higher = more potent) was -0.82.
With TAACATGTGCACATTGTGCTTA, the sensor-assay potency score (higher = more potent) is 0.792.
Regarding TTGCATATAGTATTTGATCTAA, the sensor-assay potency score (higher = more potent) was -0.789.
Same read-out and setting: the value for TACCATACTGTTATCATCGAGT was 0.0428; that for TTACCTTTTGCAATCAACCTAA was 0.22; that for TTATTTTGAACATCGGCACTGG was 0.23.

The next assay deals with GLI3. The assay is described as above. The following applies: shRNA.
The sequence TTTCGTGTCTTGCTGACTGAAG came in with a sensor-assay potency score (higher = more potent) of -0.362.
With TTGATCTTGGACCTCTTGTTGT, the sensor-assay potency score (higher = more potent) was -0.765.
On the same count and under the same terms, the result for TTGTGTCACTGAGCTGTCCTGA reads -0.401.
On the same count and under the same terms, the value for TCTGATGATAGTATTCTGCTGG was 0.381.
On the same count and under the same terms, the value for TATACTACCTCCATCGGTCAGA was -0.385; that for TTTTTCTTTTCAGTGGTCGTGG was 0.0526.
Sequence TTGTCGGCTTAGGATCTGCTGA came in with a sensor-assay potency score (higher = more potent) of -0.967.
The same measure, in the same setting: the value for TTGAGAATCGTGACCAAGGAGT was -0.494; that for TTTGGTCATAGAACTGACCAGA was -0.608.
Same read-out and setting: the result for TTTGAGTGTAACAATACTGATT reads -0.904.

In another assay the target is GLIPR2. Described as above. The following applies: shRNA.
The sequence TATCTGGCCACCACAAAGGAGG displayed a sensor-assay potency score (higher = more potent) of -1.73.
Take TCATTGACAACATTCCCCGCTG: the sensor-assay potency score (higher = more potent) is -0.0819.
On the same count and under the same terms, the result for TTCTTGATTTCACTGTACCATC reads -1.16; that for TGCTTGAGGATCCTCGTGCTGG, -0.832.
The same measure, in the same setting: the value for TATAGTTCTTGATTTCACTGTA was 0.562; that for TTTCCTGTCTGATCATAGGATG was -0.835; that for TTGACAACATTCCCCGCTGGGA was -0.899.
Same read-out and setting: the value for TTCTTGCAGAGCTTCAGTGGGG was -0.474.
TTATAGTTCTTGATTTCACTGT yielded a sensor-assay potency score (higher = more potent) of 0.709.
The same measure, in the same setting: the result for ATCTTCTTGGTGTTCTTCCATA reads -1.63.
On the same count and under the same terms, the result for TTCTTCCATACCATGGCCGTGA reads -1.01.
On the same count and under the same terms, the value for ATAGTTCTTGATTTCACTGTAC was 0.205.
